Test results: the supplement of paper PMC3545927
Some of the results follow. No count for the full screen is at hand.

Target: furin, P09958
Test: furin cleavage Z-score vs untreated control; higher = more cleavage, active = 3.5 or more, inactive = 1 or less, 8 variable residues between constant flanks
Method in brief: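 Furin-free reactions served as the baseline for the cleavage Z-score, which is the log read count lowess-adjusted and scaled by median absolute deviation. Counts came from released DNA, adapter-tagged by PCR and sequenced. Purified furin had cut 8-mer peptides fused to a cDNA oligonucleotide on magnetic beads during 7.5, 15 or 30 min at 1:10 enzyme:substrate.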
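Further: purified furin at 1:10 enzyme:substrate in 50 mM HEPES pH 7.5.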

furin, P09958, sequence (P09958 whole entry): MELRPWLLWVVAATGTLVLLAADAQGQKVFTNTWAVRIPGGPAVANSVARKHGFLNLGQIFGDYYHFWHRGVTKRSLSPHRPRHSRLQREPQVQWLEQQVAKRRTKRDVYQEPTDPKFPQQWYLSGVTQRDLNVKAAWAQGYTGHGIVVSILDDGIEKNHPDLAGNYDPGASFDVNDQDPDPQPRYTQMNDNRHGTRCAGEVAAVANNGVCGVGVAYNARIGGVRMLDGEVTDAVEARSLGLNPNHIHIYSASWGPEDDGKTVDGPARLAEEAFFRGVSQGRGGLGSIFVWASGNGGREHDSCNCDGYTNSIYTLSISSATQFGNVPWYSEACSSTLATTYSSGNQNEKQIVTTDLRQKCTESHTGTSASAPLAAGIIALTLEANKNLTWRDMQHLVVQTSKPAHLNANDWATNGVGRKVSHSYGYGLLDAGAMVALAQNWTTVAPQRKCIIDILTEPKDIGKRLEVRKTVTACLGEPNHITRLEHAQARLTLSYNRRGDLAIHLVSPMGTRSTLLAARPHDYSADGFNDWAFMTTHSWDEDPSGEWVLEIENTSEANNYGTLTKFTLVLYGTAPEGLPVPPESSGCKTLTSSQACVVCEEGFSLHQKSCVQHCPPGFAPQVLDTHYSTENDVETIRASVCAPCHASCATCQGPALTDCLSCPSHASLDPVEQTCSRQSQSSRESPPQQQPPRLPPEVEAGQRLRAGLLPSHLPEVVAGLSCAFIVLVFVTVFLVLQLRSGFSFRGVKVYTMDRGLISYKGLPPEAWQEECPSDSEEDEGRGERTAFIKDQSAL

B1: HC944 (peptide)
chain: CAHIDAHFLSAGNASASA
furin cleavage Z-score (7.5 min): -0.528 (inactive) | furin cleavage Z-score (15 min): -1.68 (inactive) | furin cleavage Z-score (30 min): -0.674 (inactive)

B2: HC246 (peptide)
chain: CAGCSFSIFLAGNASASA
furin cleavage Z-score (7.5 min): -1.55 (inactive) | furin cleavage Z-score (15 min): -1.86 (inactive) | furin cleavage Z-score (30 min): 0.305 (inactive)

B3: HC2186 (peptide)
chain: CAEVMTSTWVAGNASASA
furin cleavage Z-score (7.5 min): -0.944 (inactive) | furin cleavage Z-score (15 min): -0.894 (inactive) | furin cleavage Z-score (30 min): -0.0736 (inactive)

B4: HC827 (peptide)
chain: CALDQAETAGAGNASASA
furin cleavage Z-score (7.5 min): 0.305 (inactive) | furin cleavage Z-score (15 min): 0.588 (inactive) | furin cleavage Z-score (30 min): 0.353 (inactive)

B5: HC2356 (peptide)
chain: CAEVGCHRPSAGNASASA
furin cleavage Z-score (7.5 min): 0.279 (inactive) | furin cleavage Z-score (15 min): 0.829 (inactive) | furin cleavage Z-score (30 min): 0.483 (inactive)

B6: HC1375 (peptide)
chain: CAALVTPCAAAGNASASA
furin cleavage Z-score (7.5 min): -0.826 (inactive) | furin cleavage Z-score (15 min): -0.333 (inactive) | furin cleavage Z-score (30 min): -1.48 (inactive)

B7: HC1844 (peptide)
chain: CATIPCSGSWAGNASASA
furin cleavage Z-score (7.5 min): -0.402 (inactive) | furin cleavage Z-score (15 min): -1.52 (inactive) | furin cleavage Z-score (30 min): -0.285 (inactive)

B8: FS-1328 (peptide)
chain: CAGKSRRKRQAGNASASA
furin cleavage Z-score (7.5 min): 11.6 (active) | furin cleavage Z-score (15 min): 12.5 (active) | furin cleavage Z-score (30 min): 8.34 (active)

B9: FS-1084 (peptide)
chain: CASPSVRKRQAGNASASA
furin cleavage Z-score (7.5 min): 1.65 | furin cleavage Z-score (15 min): 1.54 | furin cleavage Z-score (30 min): 0.547 (inactive)

B10: DV1 (peptide)
chain: CAGKKRRPVKAGNASASA
furin cleavage Z-score (7.5 min): 0.52 (inactive) | furin cleavage Z-score (15 min): 1.23 | furin cleavage Z-score (30 min): 0.39 (inactive)

B11: FS-516 (peptide)
chain: CAVSVRRKRQAGNASASA
furin cleavage Z-score (7.5 min): 11.2 (active) | furin cleavage Z-score (15 min): 12.2 (active) | furin cleavage Z-score (30 min): 9.86 (active)

B12: FS-420 (peptide)
chain: CAFTSRFKRQAGNASASA
furin cleavage Z-score (7.5 min): 10.7 (active) | furin cleavage Z-score (15 min): 10.3 (active) | furin cleavage Z-score (30 min): 8.02 (active)

B13: FS-1243 (peptide)
chain: CAPRLRRKRQAGNASASA
furin cleavage Z-score (7.5 min): 10.3 (active) | furin cleavage Z-score (15 min): 9.75 (active) | furin cleavage Z-score (30 min): 8.73 (active)
